A selection: hits, their analogues and other compounds. The true share with any hit is near 10%.
GPT2 inhibitor: GPT2 alanine aminotransferase inhibition; Recombinant GPT2, coupled pyruvate oxidase/HRP Amplex Red fluorescence; Potency, µM (top dose mostly 57.7 µM), without a hit: top-dose activity change, negative = inhibition, actives largely listed as inhibitors; 100,000 tested, 0.25% active; AID 1671188; also: % is scaled to controls: 0 for no effect and ±100 for the full control effect; nearly all actives have a fitted effect of over 60% in size
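Fluorescence read-out: pyruvate from GPT2 turnover coupled to pyruvate oxidase, HRP and Amplex Red (0.2mM ThPP, 0.2U/mL PO and HRP, 50uM Amplex final). Substrates 250uM a-KG, 2mM L-alanine; enzyme 10ng/uL; 30 min RT.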
NIH3T3 tox: kills NIH 3T3 cells; NIH 3T3 viability, CellTiter-Glo ATP luminescence, 48-72 h; Potency, µM (highest dose often 96.7 µM), for inactives: at the top dose activity change, negative = cytotoxicity, hits mostly inhibitors; 94,000 tested, 4.3% active; also: % is scaled to controls: 0 for no effect and ±100 for the full control effect; nearly all actives have a fitted effect of over 55% in size
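NIH 3T3 cells at 400 cells/well received 23 nL of compound by pintool and were incubated 48 or 72 h at 37 °C. Viability was read as ATP-coupled CellTiter-Glo luminescence.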
HEK293 tox: kills HEK 293 cells | HEK 293 viability, ATP luminescence (CellTiter-Glo), 48-72 h | Potency, µM (titrated, usually from 115 µM), without a hit: at the highest dose activity change, negative = cytotoxicity, usual class: inhibitors | 94,000 tested, 6.6% active | AID 1345083; also: % is scaled to controls: 0 for no effect and ±100 for the full control effect; nearly all actives have a fitted effect of over 60% in size
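CellTiter-Glo luminescence (cellular ATP) was read after 48 or 72 hr of compound exposure at 37 degree Celsius. Cells were HEK 293 plated at 250 cells/well.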
hNpr1 antagonist: blocks ANP-stimulated signaling of human Npr1 receptor; P16066; HEK293 hNpr1 GloSensor cGMP, ANP-stimulated luminescence; Potency, µM (doses to about 46.3 µM), for the others: top-dose activity change, negative = inhibition, most hits filed as inhibitors; 76,000 tested, 1.6% active; AID 1347048; calls by dose curve; also: % is scaled to controls: 0 for no effect and ±100 for the full control effect; nearly all actives have a fitted effect of over 60% in size
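Compound pre-incubated 30 min at room temperature on GloSensor-loaded HEK293 cells stably carrying hNpr1 and the pGS-40F cGMP biosensor. Stimulation uses hNppA at 0.1 nM final; luminescence is taken at baseline and 20 min post-agonist.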
FLuc inh-1: blocks purified firefly luciferase enzyme activity; Potency, µM (titrated, usually from 115 µM), actives largely listed as inhibitors; purified P. pyralis luciferase, luminescence, biochemical; 76,000 tested, 2.5% active; P08659; also: % is scaled to controls: 0 for no effect and ±100 for the full control effect; nearly all actives have a fitted effect of over 65% in size
Target sequence (P08659 whole entry, looked up): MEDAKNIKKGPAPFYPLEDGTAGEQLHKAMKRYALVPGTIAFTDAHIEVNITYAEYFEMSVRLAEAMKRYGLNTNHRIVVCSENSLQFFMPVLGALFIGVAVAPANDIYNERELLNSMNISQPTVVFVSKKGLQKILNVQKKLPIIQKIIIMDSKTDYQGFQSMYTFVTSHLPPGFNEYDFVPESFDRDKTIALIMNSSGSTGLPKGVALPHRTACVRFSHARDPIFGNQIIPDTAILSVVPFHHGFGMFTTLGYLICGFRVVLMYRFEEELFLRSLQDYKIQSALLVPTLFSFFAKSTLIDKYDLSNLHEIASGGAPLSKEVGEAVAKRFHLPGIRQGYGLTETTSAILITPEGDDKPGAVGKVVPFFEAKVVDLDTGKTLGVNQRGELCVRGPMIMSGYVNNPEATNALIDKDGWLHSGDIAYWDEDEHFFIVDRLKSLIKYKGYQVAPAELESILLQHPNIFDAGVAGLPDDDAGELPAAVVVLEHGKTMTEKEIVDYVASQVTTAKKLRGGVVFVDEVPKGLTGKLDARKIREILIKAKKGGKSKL
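Inhibitors were tested against purified firefly luciferase in a biochemical, low-substrate format (both substrates at 10uM) and luminescence measured with a CCD imager.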
FLuc SDR -ATP: stabilizes firefly luciferase without ATP. shares compounds with FLuc inh-1. Purified FLuc-C-HiBiT, Nano-Glo HiBiT luminescence, no ATP. Potency, µM (doses to about 32.7 µM), for inactives: at the highest dose activation (signal gain), usual class: activators. 1,300 tested, 7.8% active. AID 1963318; also: nearly all actives have a fitted effect of over 55% in size
FLuc SDR ATP: binders stabilizing firefly luciferase, plus ATP | shares compounds with FLuc inh-1 | purified FLuc-C-HiBiT + ATP, HiBiT complementation luminescence | 1,300 tested, 8.7% active | Potency, µM (series often up to 32.7 µM), for the others: top-dose activation (gain of signal), usual class: activators;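 also: signal reports ligand binding via conformational change of the enzyme rather than luciferase catalysis; % of control where 0% means no effect; nearly all actives have a fitted effect of over 55% in size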
FLuc inh-2: firefly luciferase enzyme inhibition | purified FLuc-C-HiBiT enzyme, luciferin luminescence | AID 1963320 | shares compounds with FLuc inh-1 | Potency, µM (series often up to 32.7 µM), without a hit: at the top dose activity change, negative = inhibition, hits mostly inhibitors | 1,300 tested, 42% active; also: % is scaled to controls: 0 for no effect and ±100 for the full control effect; nearly all actives have a fitted effect of over 70% in size
* = called active by the depositor; i = inactive; ? = inconclusive; nt = not tested or not shown; [ ] = another dose, or the depositor's remark. Unless noted, calls follow the shape of the dose curve; as a rule, active = well fitted curve in the direction sought with a large enough effect; inconclusive = small, poorly fitted or top-dose-only effect, or another doubt; inactive = no such curve, though single readings can be large; an effect the other way counts as inactive or inconclusive. Potency is read from the fitted curve at half-maximal effect.

SMILES	GPT2 inhibitor	NIH3T3 tox	HEK293 tox	hNpr1 antagonist	FLuc inh-1	FLuc SDR -ATP	FLuc SDR ATP	FLuc inh-2
Cc1nnc2ccc(N3CCN(C(=O)Nc4ccccc4)CC3)nn12	nt	?	i	nt	nt	nt	nt	nt
COc1ccc(C(=O)NCCn2ccn3nc(-c4ccc(C)cc4C)cc3c2=O)c(C)c1	i	?	?	?	3.5µM*	24%	15%	5µM*
O=C(N[C@H]1CCN2C(=O)c3cc(/C=C/c4ccc(O)cc4)ccc3NC(=O)[C@H]12)c1cnccn1	-18%	-6%	?	3%	13µM*	20%	8%	-13%
c1ccc(-c2cn3c(n2)CO[C@@H](CNCc2cccs2)C3)cc1	i	-25%[138 µM]	?	-20%[70.6 µM]	5.6µM*	13%[49.3 µM]	8%[49.3 µM]	?
CCOC1CCCN(c2ncnc3c2cnn3-c2ccccc2)C1 (stereo unspecified)	nt	nt	nt	nt	nt	21%	?	?
O=C(NCC1CCCN(C(=O)N2CCCC2)C1)c1ccc(-c2ccccc2)cc1 (stereo unspecified)	0%	?	?	-2%	7.9µM*	19%	11%	?
O=C(Nc1ccccc1)C1CCN(C(=O)c2ncn3c2COC(c2ccccc2)C3)CC1 (stereo unspecified)	i	i	-30%	?	2µM*	15%	1.6µM*	1.6µM*
Cn1c([C@H]2CCN(C3CCCCC3)C2)nc2ccccc21	-13%[88.5 µM]	?	?	-26%[70.6 µM]	7.1µM*	18%[65.7 µM]	12%[65.7 µM]	?
Cc1nnc(SCc2ccccc2)c2cc3sccc3n12	nt	nt	nt	nt	nt	16%	10%	?
COc1ccc(CN2C[C@@H]3OCC(=O)N(c4ccccc4)[C@@H]3C2)cc1	-6%[88.5 µM]	?	?	?	i	nt	nt	nt
CC(C)c1noc(-c2cn(C3CCN(C(=O)c4ccc(F)cc4)C3)nn2)n1 (stereo unspecified)	i	-26%	?	-5%	i	nt	nt	nt
COc1ccc(-c2ncc3c(n2)OCCN(c2ccccc2)C3=O)cc1F	3%[88.5 µM]	?	-27%[172 µM]	16µM*	0.71µM*	?	?	3.2µM*
Cc1cccc(NC(=O)C2CCN(C(=O)c3ncn4c3COC(c3ccccc3)C4)CC2)c1 (stereo unspecified)	i	1%	5%	-28%	3.2µM*	15%	2µM*	2.5µM*
O=C(NC1CCCC1)C1CCCN(C2CCN(Cc3ccncc3)CC2)C1 (stereo unspecified)	-2%	-6%	-10%	13%	i	nt	nt	nt
COc1ccc(NC(=O)N2CCc3c(C(=O)N(C)Cc4ccco4)cccc32)cc1	2%	-27%	?	?	4µM*	?	2.5µM*	1.8µM*
O=C(C1CCCN([S+](=O)([O-])c2cccs2)C1)N1CCC(c2nc3ncccc3[nH]2)C1 (stereo unspecified)	-15%	-2%	i	nt	nt	nt	nt	nt
Cc1ccc(-c2nc3ccccc3s2)cc1NC(=O)COc1ccccc1	nt	nt	nt	nt	nt	13%	8%	-9%
Cc1nn2c(c1-c1ccccc1Oc1ccccc1)N(Cc1cccc(C(=O)O)c1)CCC2	2%[88.5 µM]	?	?	?	?	nt	nt	nt
CC(=O)N1CCCN(c2ccc(-c3nc(-c4ccccc4F)no3)cn2)CC1	i	1%	-1%	-3%	13µM*	13%	?	?
Cc1ccc2nc(-c3ccc(N=Nc4cc(S(=O)(=O)O)c5ccccc5c4O)cc3)sc2c1S(=O)(=O)O	nt	nt	nt	nt	nt	2%	2%	12µM*
O=C1C[C@H]2CC[C@@H](CN1)N2Cc1ccc(OCc2ccccc2)cc1	i	?	?	?	11µM*	13%	11%	?
CC(C)[C@H](C(=O)Nc1ccc(C(=O)NO)cc1)c1ccccc1	-43%	nt	nt	nt	nt	nt	nt	nt
CC1(NC(=O)C2CC2)CN(Cc2nc(-c3cccc(F)c3)cs2)C1	0%[88.5 µM]	-20%[138 µM]	?	25µM*	2.8µM*	?	19%[49.3 µM]	?
COc1ccc(OCC(=O)Nc2cccc(-c3nc4ccccc4s3)c2C)cc1	nt	nt	nt	nt	nt	27%	16%	7.9µM*
Cc1ccc(-n2ncc3c(N4CCCCCC4)ncnc32)cc1Cl	nt	nt	nt	nt	nt	?	?	0.7µM*
SMILES	GPT2 inhibitor	NIH3T3 tox	HEK293 tox	hNpr1 antagonist	FLuc inh-1	FLuc SDR -ATP	FLuc SDR ATP	FLuc inh-2
Cc1ccc(C(=O)N2CC(Oc3ccc(F)cc3C)C2)cc1	i	?	?	-1%[70.6 µM]	i	nt	nt	nt
CSc1ccc(C(=O)Nc2ccc(-c3nc4ccccc4s3)c(O)c2)cc1	nt	nt	nt	nt	nt	11%	11%	-2%
CCN1CCN(c2nc3c(s2)CN(C(=O)c2ccncc2)CC3)CC1	-13%	1%	?	-2%	i	nt	nt	nt
Cc1cc(C)cc(N2CCN(c3cc(C4CC(O)C4)ncn3)CC2=O)c1 (stereo unspecified)	-10%	-20%	-19%	2%	i	nt	nt	nt
CN(Cc1cnn(C)c1)C(=O)c1csc2nc(-c3ccc(C(F)(F)F)cc3)cn12	i	?	?	?	4.5µM*	?	?	4.4µM*
COc1cc(OC)cc(C(=O)Nc2ccccc2-c2nc3ccccc3s2)c1	nt	nt	nt	nt	nt	12%	10%	-4%
COc1ccc(NC(=O)Nc2cccc(-c3ccc(N4CCOCC4)nn3)c2)cc1Cl	?	?	22µM*	13µM*	0.63µM*	?	?	1.2µM*
COC(=O)c1c(-c2cccs2)csc1NC(=O)c1ccc(C)cc1	nt	nt	nt	nt	nt	11%	8%	?
CCCCNC(=O)c1ccc2c(c1)n(Cc1ccc(F)cc1)c(=O)c1ccnn12	i	?	?	-13%	i	nt	nt	nt
NC(=O)C1CCN(c2ncnc3c2cnn3-c2ccccc2)CC1	nt	nt	nt	nt	nt	15%	12%	-9%
CC(C)c1noc(-c2cccn3c(CNC(=O)c4cc(F)ccc4F)nnc23)n1	i	-18%	-11%	-15%	i	nt	nt	nt
CN(C)C1CCN(c2ncnc3c2cnn3-c2ccccc2)CC1	nt	nt	nt	nt	nt	13%	11%	-6%
O=C1N(c2ccccc2)C[C@H]2CN(Cc3ccccc3)CCN12	i	-18%[138 µM]	-26%[172 µM]	-21%[70.6 µM]	14µM*	10%[49.3 µM]	11%[49.3 µM]	?
O=C(COc1ccc(Cl)cc1)Nc1ccc(O)c(-c2nc3ccccc3s2)c1	nt	nt	nt	nt	nt	13%	9%	3%
COc1ccc(-c2cnc(Nc3ccccc3)c3c2CCO3)cn1	i	?	?	?	3.5µM*	19%[49.3 µM]	12%[49.3 µM]	?
O=C(O)c1cccc2c1CCN2C(=O)Nc1ccc(F)cc1	-15%	?	8.9µM*	0.32µM*	0.0079µM*	11µM*	0.0062µM*	0.0035µM*
CCC1(O)CCC12CCN(C(=O)c1ccc(OC)c(F)c1)CC2 (stereo unspecified)	i	?	-28%	nt	nt	nt	nt	nt
